Screening results deposited in PubChem by National Center for Advancing Translational Sciences (NCATS).
Only some compounds are listed: those with a hit (about 8.1% of all), similar ones and a draw of the others.
ClpP mod – qHTS Assay for Activators of ClpP | 340,000 tested, 1.9% active | Potency, µM (series often up to 57.5 µM), for inactives: top-dose activity change, negative = active | AID 651965, 2013 | ATP-dependent Clp protease proteolytic subunit (Bacillus subtilis (strain 168)), P80244 | purified B. subtilis ClpP, FRET peptide cleavage, 20 min; active means well fitted falling curve with a large enough effect; inconclusive means small, poorly fitted or top-dose-only effect; inactive means no such curve, though single readings can be large or run the other way; further: the source files actives as falling curves though it sought activators and does not explain the sign; nearly all actives have a fitted effect of over 65% in size
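Buffer: 100 mM Tris/HCl pH8, 100 mM KCl, 0.05% low protease BSA, 2.5% glycerol, 0.01% Tween-20. ClpP 10 microg/mL final; 20 min RT; delta FRET normalized to ADEP and DMSO controls.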
Sfp PPTase inh – Sfp phosphopantetheinyl transferase inhibition. Q9F4F7. Biochemical Sfp PPTase activity, qHTS. Potency, µM, inactives show largest response in the series, negative = inhibition, hits mostly inhibitors. 310,000 tested, 3.5% active. AID 1490;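 further: the enzyme is Sfp with the accession as filed and its product quenches rhodamine fluorescence; 0% = enzyme reaction without inhibitor and -100% = no enzyme wells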
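Fluorescence-quenching assay: 15 nM Sfp-PPTase preincubated 15 min at room temperature with compound, then 5 uM rhodamine-CoA and 12.5 uM BHQ-2-labelled YbbR peptide added. Fluorescence (ex 525/em 598 nm) read at start and after 30 min; difference gives rate.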
PINK1 modulator – PINK1 expression modulation. PINK1 immunofluorescence, high-content cytometry, 24 h. Potency, µM (highest dose often 76.6 µM), inactives show at the top dose activation (PINK1 increase), hits mostly activators. 410,000 tested, 0.2% active. AID 624263; active means well fitted activation curve with a large enough effect; inconclusive means small, poorly fitted or top-dose-only effect; cell line not stated here; further: % of control where 0% means no effect; nearly all actives have a fitted effect of over 65% in size
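Stable cell line treated 24 h with compounds at 5 concentrations (CCCP controls), then fixed and immunostained for PINK1 plus nuclear and cell stains; PINK1 immunofluorescence quantified by laser-scanning microplate cytometry.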
Epigenetic reg – regulators of epigenetic silencing causing reporter derepression in mouse cells | Potency, µM (doses to about 53.9 µM), without a hit: at the highest dose GFP activation, hits mostly activators | murine LDR cells, GFP reporter derepression, 30 h | 280,000 tested, 0.2% active; further: % of control where 0% means no effect; nearly all actives have a fitted effect of over 60% in size
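Reporter derepression read as number of fluorescent GFP-positive objects, 20-120 um in size, counted by laser-scanning cytometer. Mouse LDR line with an epigenetically silenced CMV-GFP locus; compound incubation 30 h, 37 C.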
VP16 counter – Gal4-VP16 reporter inhibition counter-screen. Drosophila S2 Gal4-VP16 UAS-luciferase, luminescence, 20 h. Potency, µM (highest dose often 53.6 µM), inactives show at the top dose activity, negative = inhibition, most hits filed as inhibitors. 310,000 tested, 3.5% active. AID 2546;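 further: Gal4-VP16 expression switched on by copper sulfate through the metallothionein promoter; on the % scale 0 is the no-effect control and ±100 the full control effect; nearly all actives have a fitted effect of over 50% in size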
RORg inh – ROR gamma (mouse) transcription inhibition. Drosophila S2 Gal4-RORgamma UAS-luciferase reporter, 20 h. 310,000 tested, 5.4% active. Potency, µM (titrated, usually from 53.6 µM), for inactives: at the highest dose activity change, negative = inhibition, hits mostly inhibitors. P51450; further: on the % scale 0 is the no-effect control and ±100 the full control effect; nearly all actives have a fitted effect of over 60% in size
Target sequence (P51450 whole entry, looked up, the tested form may be a part): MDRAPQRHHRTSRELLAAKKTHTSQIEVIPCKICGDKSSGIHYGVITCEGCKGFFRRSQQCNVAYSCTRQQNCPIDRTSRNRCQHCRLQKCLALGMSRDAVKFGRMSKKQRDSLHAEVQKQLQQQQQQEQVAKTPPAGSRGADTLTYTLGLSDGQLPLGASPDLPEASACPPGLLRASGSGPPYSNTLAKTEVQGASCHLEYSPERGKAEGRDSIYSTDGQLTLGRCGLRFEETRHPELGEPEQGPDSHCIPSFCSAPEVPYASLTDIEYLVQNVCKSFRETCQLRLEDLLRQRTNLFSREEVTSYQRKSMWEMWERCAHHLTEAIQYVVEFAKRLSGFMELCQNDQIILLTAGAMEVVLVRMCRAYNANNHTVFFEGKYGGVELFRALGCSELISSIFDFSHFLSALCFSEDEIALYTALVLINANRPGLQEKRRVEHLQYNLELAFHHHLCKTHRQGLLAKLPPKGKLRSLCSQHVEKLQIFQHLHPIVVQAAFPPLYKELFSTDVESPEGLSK
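Luminescence from a UAS-regulated Photinus luciferase reporter in stably transfected Drosophila Schneider cells is measured; decreased signal marks ROR gamma inhibition. Fusion expression is induced by 700 uM copper sulfate for 20 hr.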
Starred values were filed as active, the others as inactive; ? = inconclusive; · = no result given; ! = not active in a repeat; [ ] = dose if it differs, or a comment. Unless noted, the call rests on the fitted dose curve; in most records, active means well fitted curve in the direction sought with a large enough effect; inconclusive means small, poorly fitted or top-dose-only effect, or another doubt; inactive means no such curve, though single readings can be large; an effect the other way counts as inactive or inconclusive. Potency means the concentration at half of the fitted maximal effect.

SMILES	ClpP mod	Sfp PPTase inh	PINK1 modulator	Epigenetic reg	VP16 counter	RORg inh
CCCN(CCC)C(=O)CC(c1ccccc1)c1ccco1 (stereo not drawn)	2.4%	44.7µM*	2.3%	11.9%	1.1%	14.2%
CC(C)c1ccc(C2NC(=O)c3c(sc4c3CCN(C)C4)N2)cc1 (stereo not drawn)	3.7%	·	1.5%	-0.6%	·	·
COc1ccc(NC(=O)C2CCN(S(=O)(=O)c3ccc4c(c3)CCCC(=O)N4)CC2)cc1OC	1.0%	·	-0.6%	-1.3%	·	·
Nc1nc(Cl)cc(NCCc2ccc(O)cc2)n1	·	20.8%	1.4%	-5.4%	-24.2%	?
COc1ccc(C2NC(=O)c3c(sc4c3CCN(C)C4)N2)cc1O (stereo not drawn)	?	·	1.8%	-0.8%	·	·
Cc1cc(C=O)cc(C)c1[N+](=O)[O-]	0.6%	·	·	·	·	·
CCCN(CCC)C(=S)NC(=O)c1ccc(-c2ccccc2)cc1	1.2%	?	7.7%[38.3 µM]	-0.9%	0.126µM*	0.501µM*
CCOC(=O)C1=C(CN2CCN(c3cccc(OC)c3)CC2)NC(=O)NC1c1ccc(OC)cc1 (stereo not drawn)	-0.5%	·	24.9%	-1.2%	·	·
COc1cccc([C@@H]2Oc3ccc(OC)cc3C[C@H]2OC(=O)Nc2cc(OC)c(OC)c(OC)c2)c1	·	?	·	-0.3%	1.7%	-3.3%
C=CCNC(=S)Nc1ccc(Br)cc1F	-0.1%	26.5%	8.6%	-0.1%	?	15.8µM*
CCOc1cccc(/C=N/NC(=O)c2cc(-c3cccn3C)n[nH]2)c1O	·	3.0%	-1.5%	1.0%	5.01µM*	2.82µM*
N#Cc1ccc(C(=O)Nc2cc(S(=O)(=O)Nc3ccc(Cl)cc3)ccc2N2CCCCC2)cc1	-1.1%	22.4µM*	8.8%	13.2%	?	36.2%
Nc1ccc2nn(-c3ccccc3)nc2c1	·	-16.7%	1.4%	4.1%	29.3%	-8.5%
Cc1c(Cl)cnc(NC(=O)COC(=O)/C=C/c2ccco2)c1Cl	-7.6%	·	0.5%	·	·	·
COC(=O)C1=C(C)N(C)C(C)=C(C(=O)OC)C1c1ccc(Cl)cc1	3.7%	-2.3%	7.0%	1.5%	14.0%	-24.6%
C=Cc1ccccc1Cl	·	·	·	·	-1.2%	-1.2%
Cn1nc(/C=C/c2ccccc2)ccc1=O	·	5.0%	2.0%	-3.3%	3.4%	-19.0%
COc1ccccc1CNC(=O)c1cnn(-c2ccc(F)cc2F)c1C1CCN(C(=O)OC(C)(C)C)CC1	1.6%	·	0.4%	-0.2%	·	·
COc1cc(/C=C/C(=O)OCC(=O)NCc2ccco2)ccc1OC(F)F	-12.9%	-14.4%	-0.9%	·	3.98µM*	2.51µM*
COc1ccc(C(=S)N2CCCC2)cc1	-3.1%	7.4%	-0.8%	0.0%	3.1%	-16.8%
c1ccc2c(c1)CC1(CCCC1)n1nnnc1-2	0.7%	11.4%	0.8%[38.3 µM]	-7.0%	5.4%	0.708µM*
COc1ccc(N2CCN(C(=S)Nc3ccc(C)cc3C)CC2)cc1	-2.1%	12.3%	0.2%	-4.7%	-16.9%	-13.8%
OC(CN1CCCCC1)Cn1c2ccc(Cl)cc2c2cc(Cl)ccc21 (stereo not drawn)	0.6%	50.1µM*	-4.0%	·	?	?
COc1cc(OC)c(C(=O)Nc2cc(Cl)ccc2-n2cncn2)cc1OC	·	·	4.1%	·	·	·
COC(=O)N[C@H](C[N+](=O)[O-])c1cccc(C)c1	·	-14.1%	·	0.0%	4.9%	-12.1%
COCCCNC(=O)c1cc(S(=O)(=O)N2CCOCC2)ccc1SCc1cccc(OC)c1OC	·	50.1µM*	0.9%	-0.2%	28.6%	29.2%
CS(=O)(=O)c1nc(-c2ccc(F)cc2)cc(C(F)(F)F)n1	·	?	-2.0%	1.7%	4.47µM*	2.51µM*
CCOc1ccccc1CNC(=O)CCc1c(C)nn(-c2ccc(N3CCCC3)nn2)c1C	-1.7%	·	2.5%	1.1%	·	·
